Luc counter – blocks Kinase-Glo luciferase, a counter-screen artifact; Kinase-Glo luciferase, ATP luminescence, 8 min; Potency, µM (series often up to 38.3 µM), hits mostly inhibitors; hit rate 0.28% among 200,000; AID 1379; note: nearly all actives have a fitted effect of over 60% in size
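Inhibition of Kinase-Glo luciferase light generation was assessed at 10 uM ATP in pH 7.2 imidazole buffer, with luminescence measured after eight minutes at ambient temperature.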
Rab9 promoter act – activators of Rab9 promoter; Huh7 Rab9 promoter-luciferase reporter, luminescence, 24 h; Potency, µM (series often up to 9.22 µM), usual class: activators; hit rate 2.8% among 320,000; note: nearly all actives have a fitted effect of over 60% in size
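Measured in stably transfected Huh7 cells bearing a Rab9 promoter–luciferase construct: 24 h compound treatment at 37 °C, followed by luminescence detection.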
ELG1 genotox – inducers of genotoxicity in HEK293T ELG1-luciferase cells. Potency, µM (titrated, usually from 46 µM), hits mostly activators. hit rate 1.3% among 330,000. HEK293T ELG1-luciferase reporter, luminescence, 16 h; note: nearly all actives have a fitted effect of over 60% in size
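Step 1: seed 2,000 HEK293T ELG1-luciferase cells per well. Step 2: add compound or DMSO, incubate 16 hr at 37 °C. Step 3: ONE-Glo, 30 min at room temperature, read luminescence.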
SMN2 splice enh – SMN2 splice variant enhancement; HEK293 SMN2-luciferase splicing reporter, luminescence, 30-36 h; Potency, µM (top dose mostly 46.1 µM), hits mostly activators; hit rate 2.8% among 210,000; note: nearly all actives have a fitted effect of over 55% in size
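HEK293 cells carry an SMN2 minigene-luciferase reporter in which exon 7 inclusion puts luciferase in frame. Cells were seeded at 2000 cells/well, attached for 10-12 hours, then exposed to compounds for 30-36 hours at 37C before ONE-Glo luminescence.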
NPC1 prom act – activates the NPC1 promoter | Huh7 NPC1 promoter luciferase reporter, 24 h | Potency, µM (titrated, usually from 9.22 µM), actives largely listed as activators | hit rate 2.4% among 320,000 | AID 485313; note: nearly all actives have a fitted effect of over 60% in size
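Huh7 reporter cells (NPC1 promoter driving luciferase) are dosed with compound for 24 h at 37 °C, 5% CO2; luciferase detection reagent is then added and luminescence measured after 10 min at ambient temperature.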
FLuc counter – firefly luciferase modulation, counter-screen for miR-21 project; AID 588342; Potency, µM (series often up to 57.5 µM), usual class: inhibitors; hit rate 6.9% among 360,000; purified FLuc, Km substrates, luminescence inhibition; note: nearly all actives have a fitted effect of over 55% in size
Target sequence (P08659 whole entry, looked up): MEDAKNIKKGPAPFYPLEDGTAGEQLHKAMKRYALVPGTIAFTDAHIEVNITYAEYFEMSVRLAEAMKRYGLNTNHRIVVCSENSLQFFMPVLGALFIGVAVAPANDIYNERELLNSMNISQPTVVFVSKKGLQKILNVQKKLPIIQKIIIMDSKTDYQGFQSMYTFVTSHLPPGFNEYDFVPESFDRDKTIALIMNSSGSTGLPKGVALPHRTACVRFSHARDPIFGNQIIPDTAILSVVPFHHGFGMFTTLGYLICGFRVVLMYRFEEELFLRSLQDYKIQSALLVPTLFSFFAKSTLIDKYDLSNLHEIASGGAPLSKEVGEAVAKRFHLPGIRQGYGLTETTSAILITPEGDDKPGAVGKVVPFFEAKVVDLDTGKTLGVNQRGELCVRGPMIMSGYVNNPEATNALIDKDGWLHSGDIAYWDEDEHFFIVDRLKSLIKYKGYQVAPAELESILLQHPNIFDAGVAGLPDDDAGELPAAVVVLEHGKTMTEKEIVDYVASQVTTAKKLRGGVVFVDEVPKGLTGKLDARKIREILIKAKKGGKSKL
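Purified P. pyralis luciferase, 10 nM final, with Km-level 10 uM D-luciferin and 10 uM ATP in 50 mM Tris acetate pH 7.5, 10 mM Mg acetate, 0.01% Tween-20, 0.05% BSA; 6-point qHTS titration about 60 µM downward; luminescence read.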
Hits are given with their value; . = inactive; ? = inconclusive; / = no result given. An excerpt weighted towards active compounds, which were near 7.5% of everything screened. Calls come from the whole dose curve; as a rule, active = well fitted curve in the direction sought with a large enough effect; inconclusive = small, poorly fitted or top-dose-only effect, or another doubt; inactive = no such curve, though single readings can be large; an effect the other way counts as inactive or inconclusive.

SMILES	Luc counter	Rab9 promoter act	ELG1 genotox	SMN2 splice enh	NPC1 prom act	FLuc counter
CCOc1ccc(Nc2ncnc3c2nc2n3CCCCC2)cc1	/	/	/	/	/	.
CCc1ccc(CNC(=O)C(CC)n2ccc3cc(S(=O)(=O)N4CCCCC4)ccc32)cc1 (stereo not drawn)	/	/	/	/	/	.
CC(C)(C)n1cnc2cc(NC(=O)c3ccco3)ccc21	/	0.708µM	?	/	0.282µM	9.53µM
Cc1coc2cc3oc(=O)c(CCC(=O)N4CCCCC4)c(C)c3cc12	/	/	/	.	/	.
CCOC(=O)Cc1csc(NC(=O)Nc2ccc(F)cc2)n1	/	.	.	/	.	11µM
O=C(Nc1cccc(-c2cn3ccsc3n2)c1)c1ccccc1	.	.	.	.	.	11µM
COc1ccc(-c2csc(Nc3cccnc3)n2)cc1OC	.	.	.	.	.	2.39µM
CC(C)c1nc2sc3c(c2c(=O)[nH]1)CC(C)(C)OC3	/	.	.	/	.	.
COc1ccc(-c2nc(Cn3c(SCc4cccc(C(F)(F)F)c4)nc4cccnc43)c(C)o2)cc1OC	/	/	/	/	/	.
Nc1nc2ccc(Cc3ccncc3)cc2s1	/	?	?	/	.	16.9µM
O=C(NCc1ccccc1)c1cc(-c2ccncc2)nc2ccccc12	/	.	.	/	.	.
COc1ccc(C(=O)Nc2ccccc2C(=O)NC(Cc2c[nH]c3ccccc23)C(=O)O)cc1 (stereo not drawn)	.	.	.	.	.	15.1µM
O=C(Nc1nc2c(Cl)cccc2s1)c1ccc([N+](=O)[O-])o1	/	.	.	/	.	?
Cc1ccc(CCNC(=O)CCN2N=C(c3ccc(C)cc3)CCC2=O)cc1	/	/	/	/	/	.
CCCCC1CCC(C(=O)N2CC(=O)Nc3ccc(Br)cc3C2c2ccc(F)cc2)CC1 (stereo not drawn)	/	/	/	.	/	.
CN(C)c1ccc(/C=C2\Oc3ccc(C#Cc4cccc(N)c4)cc3C2=O)cc1	/	/	.	/	/	/
Cc1ccc(-c2csc(NC(=O)c3ccc(C)o3)n2)cc1	.	.	.	.	.	?
Brc1cccc(-c2nnc(-c3ccccc3)o2)c1	.	1.41µM	3.26µM	17.8µM	2µM	3.01µM
Cc1ccc(NC(=O)Cn2c(=O)n(CC3CCC(C(=O)NC(C)C)CC3)c(=O)c3sccc32)cc1 (stereo not drawn)	/	/	/	/	/	.
Cc1cc(NC(=O)Nc2ccccc2F)ccc1Br	/	1.26µM	?	/	1.41µM	2.39µM
CC1CCN(C(=O)CSCc2ccc(Cl)cc2)CC1	.	3.2µM	15µM	?	?	19µM
Cc1cc(C)c2nc(-c3ccncc3)cc(C(=O)N3CCN(Cc4ccccc4Cl)CC3)c2c1	/	.	.	/	.	15µM
C=CCc1cccc2cc(C(=O)Nc3ccc(CC(=O)O)cc3)c(=O)oc12	.	.	.	.	.	8.49µM
C/C(=N/OCO/N=C(\C)c1ccccc1)c1ccccc1	.	.	.	.	.	.
CC(C)Cc1cc(C(=O)Nc2ccc3c(c2)OCO3)no1	.	3.2µM	4.6µM	16µM	3.2µM	5.4µM
SMILES	Luc counter	Rab9 promoter act	ELG1 genotox	SMN2 splice enh	NPC1 prom act	FLuc counter
COc1ccc(Cl)cc1NC(=O)Cn1c2ncccc2c(=O)n1-c1ccc(C)c(C)c1	/	/	/	/	/	.
Cn1nc(-c2ccccc2F)c2cc(C(=O)N3CCN(c4ccccc4F)CC3)sc21	/	/	/	.	/	.
Cc1cnc2c(c1SCC(=O)Nc1ccc(F)cc1F)c(=O)n(C)c(=O)n2C	/	/	/	/	/	.
Cc1ccc(C(=O)NCC(c2ccc3c(c2)OCO3)N2CCOCC2)cc1 (stereo not drawn)	/	/	/	/	/	.
Cc1cc(/C=N/n2c(COc3ccccc3C)nc3ccccc3c2=O)c(O)c([N+](=O)[O-])c1	.	.	.	.	.	23.9µM
CC(C)(C)c1ccc(NC(=O)Nc2ccc(OCC(=O)N3CCOCC3)cc2)cc1	.	2.2µM	?	16µM	3.2µM	0.48µM
CCC(CC)c1nnc(NC(=O)CSCC(=O)Nc2cc(C)on2)s1	/	.	.	/	.	.
CCOC(=O)c1ccccc1NC(=O)CSc1ncc2c(n1)-c1ccccc1N(CC)S2(=O)=O	/	/	/	/	/	.
O=[N+]([O-])c1cccc2ccc(/C=C/c3ccc(Cl)cc3)nc12	/	?	.	/	?	?
Cn1nccc1C(=O)Oc1ccc(/C=N/NC(=O)c2ccccc2O)cc1	.	.	.	.	.	17µM
CC(C)c1cc(C(=O)NCc2ccco2)no1	.	?	15µM	?	.	.
CC(C)Cc1cc(C(=O)Nc2cc(Cl)ccc2Cl)no1	.	.	.	.	.	?
CC(NC(=O)COC(=O)CNC(=O)c1ccc(-c2ccccc2)cc1)c1ccccc1 (stereo not drawn)	/	.	.	/	.	17µM
CC(O)/C=C/c1ccc2ccccc2n1 (stereo not drawn)	.	.	.	16µM	.	17µM
CSc1ccc(/C=C/c2nc3ccccc3n2S(=O)(=O)c2ccc(Br)cc2)cc1	/	/	/	0.5µM	/	0.043µM
COc1cccc2cc(-c3ccccc3)c(=O)oc12	?	2.82µM	?	11.2µM	2.51µM	8.49µM
CCOC(=O)c1cnc2c(N=Nc3cccc(Cl)c3)c(N)nn2c1N	.	.	.	.	.	?
COc1ccc(NC(=O)c2ccc3snnc3c2)cc1OC	/	/	/	.	/	.
CN(C)S(=O)(=O)Oc1cccc(C(=O)Nc2ccc(Cl)cc2)c1	.	?	.	.	?	3.4µM
Cc1nc(COC(=O)c2cc(O)c3ccccc3c2O)cs1	.	.	.	.	.	5.4µM
CC1CCc2c(sc(NC(=S)NC(=O)c3ccccc3)c2C#N)C1 (stereo not drawn)	/	.	.	/	.	?
Cc1ccc(-c2nnc(Nc3ccc4c(c3)OCO4)c3ccccc23)cc1S(N)(=O)=O	.	.	.	.	.	23.9µM
CC1=CN2C(=N)/C(=C/c3ccc(C)o3)C(=O)N=C2S1	.	0.794µM	?	2.82µM	1.58µM	1.2µM
COC(=O)c1ccc(/C=C/C(=O)c2cccc(OC)c2)cc1	.	?	?	.	?	9.5µM
Oc1cc2c(cc1O)[C@H]1c3ccc(O)c(O)c3OC[C@@]1(O)C2	.	.	.	.	.	15µM
SMILES	Luc counter	Rab9 promoter act	ELG1 genotox	SMN2 splice enh	NPC1 prom act	FLuc counter
CCc1ccc(-c2nnn(CCC(=O)OC)n2)cc1	.	.	.	.	.	15.1µM
O=C(CCCCn1c(=O)c2ccccc2n(Cc2ccccc2Cl)c1=O)NCc1ccc2c(c1)OCO2	/	/	/	.	/	.
Cc1ccc(C)c(-c2ccc(=O)n(C(C)C(=O)Nc3ccccc3C(F)(F)F)n2)c1 (stereo not drawn)	/	/	/	.	/	.
Cc1ccc(CN2C(=O)SC(Nc3ccc(Cl)cc3)C2=O)cc1 (stereo not drawn)	/	/	/	.	/	.
CNc1ccc(/C=C(\C#N)c2ccccn2)cc1[N+](=O)[O-]	.	1.26µM	10.3µM	10µM	2.82µM	.
CC[C@@]1(C(=O)OC)N[C@H](CN(C)C(=O)NC(C)C)[C@@H]2C(=O)N(C)C(=O)[C@@H]21	/	/	.	/	/	/
Cc1cccc(OCc2ccc(-c3nc(C#N)c(N4CCC(C(N)=O)CC4)o3)o2)c1	/	/	/	/	/	.
Fc1ccccc1Nc1nc2c(s1)CCc1ccccc1-2	.	3.16µM	8.2µM	?	?	1.9µM

Screens deposited in PubChem by National Center for Advancing Translational Sciences (NCATS).
